Inconclusive results are not listed. Active and inactive are the calls of the source. Unless noted, the call rests on the fitted dose curve; in most records, active means well fitted curve in the direction sought with a large enough effect in the repeat runs; inconclusive means weak or mixed curves; inactive means no such curve, though single readings can be large; an effect the other way counts as inactive or inconclusive.
Tests used:
[1] = qHTS assay to identify small molecule antagonists of the estrogen related receptor signaling pathway with the pleiotropic PPARgamma coactivator (PGC) from Tox21 10K library - cell viability counter screen (AID 1224840; active means well fitted cell-killing curve with a large enough effect in the repeat runs, not every such curve was filed as active; further: nearly all actives have a fitted effect of over 40% in size)
How it was run: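 Following seeding of 2,000 PGC/ERR cells/well and 6 hours' incubation, test compounds were delivered in DMSO. The plates then sat 17.5 hours at 37 C before a fluorogenic live-cell protease reagent (CellTiter-Fluor) was read after 30 min.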

[2] = qHTS assay to identify small molecule agonists of the hypoxia (HIF-1) signaling pathway - cell viability counter screen (AID 1224844; calls by dose curve; further: nearly all actives have a fitted effect of over 50% in size)
How it was run: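 Cells (HRE-bla ME-180, 2,000 per well) sat 5 hrs at 37C, got compound for 17 hrs, were read for CCF4-AM FRET, and were finally lysed with CellTiter-Glo for a 30 min room-temperature luminescence read.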

[3] = qHTS assay to identify small molecule agonists of H2AX (AID 1224845; active means well fitted activation curve with a large enough effect in the signal ratio in the repeat runs, not every such curve was filed as active; the % refers to the signal ratio)
How it was run: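 Wild-type CHO-K1 cells, plated overnight, exposed 3hr at 37C to 15 concentrations (0.76% DMSO final). Lysed, then HTRF anti-pH2AX (S139) cryptate and anti-H2AX-d2 antibodies, 24 hr room temperature; 665/620 nm emission read.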

[4] = qHTS assay to identify small molecule agonists of the hypoxia (HIF-1) signaling pathway (AID 1224846; active means well fitted activation curve with a large enough effect in the signal ratio in the repeat runs, not every such curve was filed as active; the % refers to the signal ratio)
How it was run: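 A low-serum medium (0.5% dialyzed FBS) holding 2,000 HRE-bla ME-180 cells per well is preincubated for 5 hrs, dosed with compounds by pintool, and kept a further 17 hrs at 37C, 5% CO2 before CCF4-AM FRET detection of beta-lactamase.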

[5] = qHTS assay to identify small molecule agonists of H2AX - cell viability counter screen (AID 1224847; calls by dose curve; further: top concentration of the series differs between compounds; nearly all actives have a fitted effect of over 30% in size)
How it was run: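 Counter-screen for viability: CellTiter-Glo ATP luminescence read after 3 h compound treatment (15-point titration, 0.76% DMSO final) of CHO-K1 cells at 37C, with 30 min room-temperature reagent incubation.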

[6] = qHTS RealTime-Glo MT Cell Viability Assay in HepG2 cells - 24 hour (AID 1224867); further: nearly all actives have a fitted effect of over 50% in size
How it was run: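 Real-time, nonlytic viability: 600 HepG2 cells/well mixed with NanoLuc enzyme plus prosubstrate; 5 h settle, compound (DMSO) added by pintool; luminescence monitored over 40 h at 37 C.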

[7] = qHTS RealTime-Glo MT Cell Viability Assay in HEK293 cells - 32 hour (AID 1224868); further: top concentration of the series differs between compounds; nearly all actives have a fitted effect of over 50% in size
How it was run: (§1)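 Cells + reagent dispensed (600 cells/well, HEK293) → 5 h at 37 C/5% CO2 → 23 nL compound in DMSO pinned → 40 h at 37 C → luminescence read at 0, 8, 16, 24, 32, 40 h.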

[8] = A CellTox Green Cytotoxicity Assay to monitor cytotoxicity in HEK293 cells - 0 hour (AID 1224869); further: nearly all actives have a fitted effect of over 50% in size
How it was run: (§2)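 Fluorescence intensity, read at 0, 8, 16, 24, 32 and 40 h of compound treatment, reflected dye binding to DNA of dead HEK293 cells; compounds (23 nL, DMSO) were added 5 h after plating cells with reagent.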

[9] = qHTS RealTime-Glo MT Cell Viability Assay in HepG2 cells - 40 hour (AID 1224870); further: nearly all actives have a fitted effect of over 50% in size
How it was run: (§3)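 HepG2 cells (600/well) mixed with RealTime-Glo MT reagent, settled 5 h at 37 C/5% CO2 before compound addition. Nonlytic NanoLuc luminescence from viable-cell prosubstrate reduction read repeatedly during 40 h treatment at 37 C.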

[10] = A CellTox Green Cytotoxicity Assay to monitor cytotoxicity in HEK293 cells - 40 hour (AID 1224871); further: nearly all actives have a fitted effect of over 45% in size
How it was run: as §2

[11] = qHTS RealTime-Glo MT Cell Viability Assay in HEK293 cells - 16 hour (AID 1224872)
How it was run: as §1

[12] = qHTS RealTime-Glo MT Cell Viability Assay in HepG2 cells - 8 hour (AID 1224873); further: nearly all actives have a fitted effect of over 55% in size
How it was run: as §3

[13] = qHTS RealTime-Glo MT Cell Viability Assay in HEK293 cells - 40 hour (AID 1224874); settings: RealTime-Glo luminescence; max response: active compounds read low; further: nearly all actives have a fitted effect of over 50% in size
How it was run: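 Viable HEK293 cells reduce a cell-permeant prosubstrate; the product diffuses out and is consumed by NanoLuc in the medium to give light. Compounds went in after a 5 h incubation and plates were read over the treatment course.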

[14] = A CellTox Green Cytotoxicity Assay to monitor cytotoxicity in HEK293 cells - 24 hour (AID 1224875); further: series mostly up to about 77 µM; nearly all actives have a fitted effect of over 45% in size
How it was run: as §2

[15] = biological target: Thyrotropin receptor (Homo sapiens) (UniProt P16473); test: qHTS assay to identify small molecule agonists of the thyroid stimulating hormone receptor (TSHR) signaling pathway (AID 1224843; calls by dose curve; further: nearly all actives have a fitted effect of over 45% in size)
Thyrotropin receptor (Homo sapiens), sequence (P16473 whole entry, looked up): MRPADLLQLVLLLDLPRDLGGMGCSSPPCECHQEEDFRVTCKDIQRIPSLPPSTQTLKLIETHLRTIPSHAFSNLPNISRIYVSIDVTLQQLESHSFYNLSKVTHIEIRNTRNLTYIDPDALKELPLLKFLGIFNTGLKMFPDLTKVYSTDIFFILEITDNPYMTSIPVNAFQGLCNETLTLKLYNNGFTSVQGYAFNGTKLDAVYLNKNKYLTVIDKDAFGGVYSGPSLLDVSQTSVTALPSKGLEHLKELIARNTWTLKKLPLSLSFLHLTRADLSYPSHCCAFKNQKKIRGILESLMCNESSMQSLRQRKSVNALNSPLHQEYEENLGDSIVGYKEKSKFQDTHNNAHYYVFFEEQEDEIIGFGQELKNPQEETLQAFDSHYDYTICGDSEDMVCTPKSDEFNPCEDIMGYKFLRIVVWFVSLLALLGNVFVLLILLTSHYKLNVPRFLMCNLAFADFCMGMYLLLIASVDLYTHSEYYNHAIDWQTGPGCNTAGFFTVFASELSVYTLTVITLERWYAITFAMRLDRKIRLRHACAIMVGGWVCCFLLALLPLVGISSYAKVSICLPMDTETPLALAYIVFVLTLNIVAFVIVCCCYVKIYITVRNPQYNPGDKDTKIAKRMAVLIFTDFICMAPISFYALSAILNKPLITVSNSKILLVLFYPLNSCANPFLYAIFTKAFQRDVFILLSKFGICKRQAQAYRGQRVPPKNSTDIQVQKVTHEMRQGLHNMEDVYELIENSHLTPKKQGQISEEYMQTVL
How it was run: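 TSHR-HEK293 cells in agonist mode, 30 min room-temperature step, then cAMP measured by competitive HTRF (cAMP-d2 with anti-cAMP cryptate) after 1 h at room temperature. Tested at 15 concentrations in triplicate.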
On the % scale 0 is the no-effect control and ±100 the full control effect.

CCCCC(=O)N(C)C
inactive: outcome [1] | outcome [2] | outcome [3] | outcome [4] | Potency [5] | outcome [6] | Potency [7] | Potency [8] | outcome [9] | Potency [10] | Potency [11] | outcome [12] | max response [13] 1.13% | Potency [14]

c1ccc(CNc2ncnc3nc[nH]c23)cc1
inactive: outcome [1] | outcome [15] | outcome [2] | outcome [3] | Potency [5] | outcome [6] | outcome [9] | Potency [10] | Potency [14]

CC1=CC[C@H](CC=O)C1(C)C
inactive: outcome [1] | outcome [2] | outcome [3] | outcome [4] | Potency [5] | outcome [6] | outcome [9] | Potency [10] | Potency [11] | outcome [12] | max response [13] 1.6% | Potency [14]

O=c1[nH]c(=O)c2[nH]c(=O)[nH]c2[nH]1
inactive: viability change, negative = cytotoxic [1] -2.62% [at 8.39 µM] | activity change, negative = cytotoxicity [2] 3.89% [at 6.97 µM] | activation (H2AX phosphorylation) [3] 0.259% [at 14 µM] | activation [4] 0.359% [at 7.01 µM] | activity change, negative = cytotoxicity [5] -1.7% [at 14 µM] | activity change, negative = cytotoxicity [6] 1.41% [at 6.97 µM] | cytotoxicity [8] -14.8% [at 6.97 µM] | activity change, negative = cytotoxic [9] 0.76% [at 6.97 µM] | cytotoxicity increase [10] -13.3% [at 6.97 µM] | activity change, negative = cytotoxicity [11] 9.21% [at 6.97 µM] | viability change, negative = cytotoxic [12] 1.36% [at 6.97 µM] | max response [13] 10.6% | activity change [14] -9.62% [at 6.97 µM, active compounds read high]

O=C1OC(=O)c2cc(Oc3ccc4c(c3)C(=O)OC4=O)ccc21
inactive: outcome [1] | outcome [2] | outcome [3] | outcome [4] | Potency [5] | outcome [6] | Potency [7] | Potency [8] | outcome [9] | Potency [10] | outcome [12] | max response [13] 3.57% | Potency [14]

O=C1CC[C@H](C(=O)N2CCCCC2)N1
inactive: outcome [1] | outcome [15] | outcome [2] | outcome [3] | outcome [4] | outcome [6] | Potency [7] | Potency [8] | outcome [9] | Potency [10] | Potency [11] | outcome [12] | max response [13] -2.81% | Potency [14]

Nc1cc(C(=O)O)ccc1Cl
inactive: outcome [1] | outcome [15] | outcome [2] | outcome [3] | Potency [5] | outcome [6] | Potency [7] | Potency [8] | outcome [9] | Potency [10] | Potency [11] | outcome [12] | max response [13] 6.48% | Potency [14]

CCCO
inactive: outcome [1] | outcome [2] | outcome [3] | outcome [4] | Potency [5] | outcome [6] | Potency [8] | outcome [9] | Potency [10] | Potency [11] | max response [13] 1.64% | Potency [14]

SCCSCCS
inactive: outcome [1] | outcome [15] | outcome [2] | outcome [3] | outcome [4] | outcome [6] | Potency [7] | Potency [8] | outcome [9] | Potency [10] | Potency [11] | outcome [12] | max response [13] -1.15% | Potency [14]

CCC(O)C(C)(C)C (stereo not given)
inactive: outcome [1] | outcome [2] | outcome [3] | outcome [4] | Potency [5] | outcome [6] | outcome [9] | Potency [11] | max response [13] 2.07%

Nc1ccc(S(=O)(=O)NC(=O)c2ccccc2)cc1
inactive: outcome [1] | outcome [15] | outcome [2] | Potency [5] | Potency [7] | Potency [8] | outcome [9] | Potency [10] | Potency [11] | outcome [12] | max response [13] 2.96% | Potency [14]

CCCCC[Si](OCC)(OCC)OCC
inactive: outcome [1] | outcome [2] | outcome [3] | outcome [4] | Potency [5] | outcome [6] | Potency [7] | Potency [8] | outcome [9] | Potency [10] | Potency [11] | outcome [12] | max response [13] -19.8% | Potency [14]

C[C@H]1O[C@H](O[C@H]2[C@H](O)[C@@H](O)[C@@H](O[C@H]3[C@H](O)[C@@H](O)[C@H](O)O[C@@H]3CO)O[C@@H]2CO)[C@H](O)[C@@H](O)[C@@H]1N[C@H]1C=C(CO)[C@@H](O)[C@H](O)[C@H]1O
inactive: outcome [1] | outcome [2] | outcome [3] | outcome [4] | Potency [5] | outcome [6] | Potency [7] | Potency [8] | outcome [9] | Potency [10] | Potency [11] | outcome [12] | max response [13] 6.78% | Potency [14]

CCC(C)N (stereo not given)
inactive: outcome [1] | outcome [2] | outcome [3] | outcome [4] | Potency [5] | outcome [6] | Potency [7] | Potency [8] | outcome [9] | Potency [10] | Potency [11] | outcome [12] | max response [13] -5.31% | Potency [14]

O=C(O)c1ccccc1C(=O)OCc1ccccc1
inactive: outcome [1] | outcome [2] | outcome [3] | outcome [4] | Potency [5] | outcome [6] | Potency [7] | Potency [8] | outcome [9] | Potency [10] | Potency [11] | outcome [12] | max response [13] 3.76% | Potency [14]

Cc1ccc(C(=O)C(=O)O)cc1C
inactive: outcome [1] | outcome [2] | outcome [3] | outcome [4] | Potency [5] | outcome [6] | Potency [7] | Potency [8] | outcome [9] | Potency [10] | Potency [11] | outcome [12] | max response [13] -0.829% | Potency [14]

Nc1cc(S(=O)(=O)O)ccc1S(=O)(=O)O
inactive: outcome [1] | outcome [15] | outcome [2] | outcome [3] | outcome [4] | outcome [6] | Potency [7] | Potency [8] | outcome [9] | Potency [10] | Potency [11] | outcome [12] | max response [13] 21% | Potency [14]
